# PubChem BioAssay AID463173 (ICCB-Longwood Screening Facility, Harvard Medical School, 2010)
# In all, about 52,000 compounds went through this assay and about 4,300 (8.3%) were called active. Rule as the data show it: active = survival mostly below about 52% (no sharp cut-off); inactive = mostly above about 56%. The sample as a whole holds a higher share of actives than the screen did.
# Tested on: DeltatarO mutant
# Assay: growth inhibition of S. aureus wild type versus tarO mutant, primary screen, teichoic acid synthesis inhibitors, RN4220, OD600 (AID 463173)
# Settings: OD600, 18 h, active compounds read low, screened at 18.75 µg/mL (by protocol)
row,SMILES,survival
1,COc1ccc(CNC(=O)c2cc3c(=O)n(C)c4ccccc4c3n2C)c(OC)c1,50% (inactive)
2,CC(C)c1ccc(Cc2cn3cc(-c4cc5ccccc5oc4=O)nc3s2)cc1,56% (inactive)
3,COc1ccccc1C(=O)Oc1c(Sc2ccccc2)c(C)nn1C(C)(C)C,87% (inactive)
4,COc1ccc(-c2cc3c(=O)n(CC(=O)Nc4cc(C)ccc4C)ccn3n2)cc1,88% (inactive)
5,COc1cccc(NC(=O)Cn2cc(C(=O)c3ccc(F)cc3)c(=O)c3cc(OC)ccc32)c1,92% (inactive)
6,COc1ccc(Cl)cc1NC(=O)CCc1c(C)nc2c(c1C)c(=O)n(C)c(=O)n2C,94% (inactive)
7,Cc1ccc(C(C)C)c(OCC(=O)Nc2cc(-c3nc4ccccc4[nH]3)ccc2C)c1,71% (inactive)
8,CCCCNc1cc(NC2CCCCC2)c2c3c(onc13)-c1ccccc1C2=O,92% (inactive)
9,CCN(CC)CCNC(=O)c1ccc2c(c1)sc1nc(-c3ccc(F)cc3)cn12,29% (active)
10,CN1CC(=O)N(CC(=O)Nc2ccc(Cl)c(C(F)(F)F)c2)c2ccccc2C1=O,85% (inactive)
11,CCc1cccc(C)c1NC(=O)CN1CCCN(Cc2ccc(C)cc2)S1(=O)=O,8% (active)
12,Cn1cc(CCCC(=O)NCc2ccccc2Cl)c2ccccc21,75% (inactive)
13,CCOc1ccc(NC(=O)N(C(C)C)C2CCN(C(C)=O)CC2)cc1,76% (inactive)
14,CCn1c(C(=O)N2CCC(C(=O)NCCc3ccc(C)cc3)CC2)cc2sccc21,58% (inactive)
15,CCCN1C(=O)C2(c3ccccc31)c1c(oc3ccc(F)cc3c1=O)C(=O)N2CCCOC(C)C (stereo not drawn),93% (inactive)
16,COc1ccccc1/C=C/C(=O)Nc1nc2n(n1)C(c1ccc(F)cc1)C=C(c1ccccc1)N2 (stereo not drawn),65% (inactive)
17,COc1ccc(C(=O)Oc2ccc(C(c3c(C)[nH][nH]c3=O)c3c(C)[nH][nH]c3=O)cc2)cc1,80% (inactive)
18,CC(C)NC(=O)CSc1nc2ccccc2n1CC(=O)NC(C)C,96% (inactive)
19,CCC(=O)N1CCc2cc(S(=O)(=O)NC(CC(C)C)C(=O)NCc3ccc(F)cc3)ccc21 (stereo not drawn),80% (inactive)
20,O=C(NCc1ccc(F)cc1)C1CCN(c2ncnc3c2nc2n3CCCCC2)CC1,86% (inactive)
21,CCOc1ccc(C(=O)/C=C/c2cn(CC(O)CN3CCCCCC3)c3ccccc23)cc1 (stereo not drawn),1% (active)
22,O=C(CN1C(=O)COc2ccc(S(=O)(=O)N3CCCCC3)cc21)NCCc1ccc(Cl)cc1,73% (inactive)

row,SMILES,survival
1,Cn1c(=O)c2sccc2n2c(CCCC(=O)Nc3ccc(Oc4ccc(Cl)cc4)cc3)nnc12,24% (active)
2,Cc1ccc(-n2c(SCC(=O)NCc3ccccc3)nc3n[nH]c(C)c3c2=N)cc1Cl,-5% (active)
3,COc1cc(NC(=O)CN2CCN(CC(=O)Nc3ccc(F)cc3)CC2)cc(OC)c1,70% (inactive)
4,CCc1ccc(NC(=O)CC2C(=O)N(c3cccc(C)c3)C(=O)N2Cc2cccs2)cc1 (stereo not drawn),20% (active)
5,CC1=C(c2ccc(C)cc2)S(=O)(=O)NC1=NCCCN1CCN(c2ccc(F)cc2)CC1,69% (inactive)
6,Cc1cccc(OCC(=O)Nc2ccc(S(=O)(=O)Nc3onc(C)c3C)cc2)c1C,40% (active)
7,Cc1ccccc1-c1noc(-c2ccc(NCc3cccnc3)c([N+](=O)[O-])c2)n1,98% (inactive)
8,CC(C)CCn1c(=O)c2sccc2n2c(CCCC(=O)NC(C)c3ccccc3)nnc12 (stereo not drawn),88% (inactive)
9,CCCCOc1ccc(C(=O)N(Cc2ccco2)Cc2ccco2)cc1,94% (inactive)
10,COC(=O)c1ccccc1NC(=O)CSc1c2c(nc3ccc(Cl)cc13)CCCC2,86% (inactive)
11,COc1ccc(CCNC(=O)CCc2c(C)nc3c(c(C)nn3-c3ccc(C)cc3)c2C)c(OC)c1,107% (inactive)
12,COc1ccc(Cn2c(=O)c3oc4ccccc4c3n(Cc3cccc(C)c3)c2=O)cc1,64% (inactive)
13,O=C(Nc1cccc(Cl)c1Cl)c1cc2nc(-c3ccc(Cl)cc3)cc(C(F)(F)F)n2n1,93% (inactive)
14,CSc1nnc2n(-c3cccc(C)c3)c(=O)c3c4c(sc3n12)CCCC4,66% (inactive)
15,COc1ccc(C)cc1Nc1nc2ccccc2c2nnc(C)n12,135% (inactive)
16,COc1ccc(C)cc1NC(=O)N1CCN(c2cc(-c3noc(C)n3)ccc2C)CC1,88% (inactive)
17,COc1cccc(C(=O)c2sc3nc(-c4ccccc4)cc(C(F)(F)F)c3c2N)c1,37% (active)
18,Cc1cc(NC(=O)c2ccccc2Cl)ccc1NC(=O)c1ccccc1,77% (inactive)
19,CC(=O)NNc1ncnc2c1cnn2-c1ccccc1,46% (active)
20,Cc1ccc(S(=O)(=O)Cc2nc(-c3ccc(C(=O)NCCCOC(C)C)cc3)oc2C)cc1,72% (inactive)
21,N#Cc1c(-n2ncnc2-c2cccc(Cl)c2)sc2c1CCCCC2,61% (inactive)
22,Cc1ccc(CCNC(=O)CCn2c(=O)c3cccn3c3ccc(F)cc32)cc1,39% (active)

row,SMILES,survival
1,COCCN(CCOC)C(=O)c1cc2c(=O)n3ccccc3nc2n1C,51% (inactive)
2,COc1ccc(C(=O)Nc2cccc(C(=O)OCc3cc(=O)n4nc(C5CC5)sc4n3)c2)cc1,115% (inactive)
3,Cc1ccc(CSc2ncc(Cl)c(C(=O)NCc3ccccc3)n2)cc1,79% (inactive)
4,CC(C)CCNC(=O)c1cc2sccc2n1Cc1ccc(F)cc1,87% (inactive)
5,CC1=C(C(=O)Nc2ccc(Cl)cc2)C(c2cccs2)n2nc(SCc3cccc(Cl)c3)nc2N1 (stereo not drawn),89% (inactive)
6,CCCCNC(=O)Cn1c(=O)cc(C)c2c(C)nn(-c3ccc(CC)cc3)c21,55% (inactive)
7,Cc1ccc(Cl)cc1N(C)C(=O)c1cc2c(Cl)nc3ccccc3c2s1,54% (inactive)
8,Cn1nnnc1SCCCNCc1cccc(OCc2ccc(F)cc2)c1,115% (inactive)
9,O=C(COc1ccccc1)Nc1ccccc1OCc1cc(=O)n2ccccc2n1,78% (inactive)
10,CCc1ccc(OC(C)C(=O)N2CCC(c3nc4ccccc4s3)CC2)cc1 (stereo not drawn),28% (active)
11,CCN1CCN(Cc2nc3cc(NC(=O)c4ccccc4[N+](=O)[O-])ccc3n2CC)CC1,78% (inactive)
12,Cc1ccccc1CNC(=O)c1ccc(Cn2c(SCc3cccc(F)c3)nc3cccnc32)cc1,89% (inactive)
13,COCCn1c(SCC(=O)c2c(C)[nH]c3ccccc23)nc2cc(C(=O)NC(C)C)ccc2c1=O,68% (inactive)
14,Cc1ccc2oc(=O)n(CCNC(=O)Nc3ccc(Cl)cc3)c2c1,72% (inactive)
15,COCCCNC(=O)Cn1cnc2sc(C)c(S(=O)(=O)N3CCC(C)CC3)c2c1=O,69% (inactive)
16,CCOc1ccc(Nc2c(S(=O)(=O)c3ccc(Cl)cc3)cnc3ccc(OCC)cc23)cc1,66% (inactive)
17,Cc1ccc(NC(=O)NC(C)c2c(-n3cccc3)sc(C)c2C)cc1F (stereo not drawn),64% (inactive)
18,Cc1cccc(C(=O)Nc2cccc(OCc3cc(=O)n4cccc(C)c4n3)c2)c1,92% (inactive)
19,COc1ccc(-c2cc3nc(-c4ccc(Br)cc4)cc(C(F)(F)F)n3n2)cc1,51% (inactive)
20,Cc1ccc(-c2cc(NC(=O)C(C)Oc3ccc(C)c(C)c3)on2)cc1 (stereo not drawn),93% (inactive)
21,Cc1ccc2c(c1)C(=O)C(=O)N2Cc1ccc(OCCC(C)C)cc1,93% (inactive)
22,CCn1ccc2c(OCC(=O)Nc3ccc(C(C)=O)cc3)cccc2c1=O,66% (inactive)

row,SMILES,survival
1,O=S(=O)(Nc1ccc(F)c(Cl)c1)c1ccc(Br)s1,10% (active)
2,CCSc1ncc(Cl)c(C(=O)Nc2c(C(=O)c3ccccc3)oc3ccccc23)n1,79% (inactive)
3,Cc1ccc2oc(-c3cc(NC(=O)CC(C)C)ccc3Cl)nc2c1,87% (inactive)
4,CCOc1ccc(C(=O)NCCc2sc(-c3ccc(OC)c(OC)c3)nc2C)cc1,109% (inactive)
5,CCN(CCCNC(=O)c1ccc(Sc2ccc(Cl)cc2)c(NC(C)=O)c1)c1cccc(C)c1,89% (inactive)
6,O=C(Cn1nc(-c2ccccc2)nc(Cc2ccccc2)c1=O)Nc1ccccc1,90% (inactive)
7,Cc1cccc2cc(CN(C(=O)c3ccco3)C3CCCC3)c(=O)[nH]c12,51% (inactive)
8,Clc1ccccc1Cc1cn2cc(-c3ccccc3)nc2s1,63% (inactive)
9,Cc1cccc2nc(-c3cccnc3)c(Nc3ccc(C(C)C)cc3)n12,70% (inactive)
10,c1ccc(Cc2[nH]nc3ccccc23)cc1,89% (inactive)
11,CCOC(=O)c1c(NC(=O)CCCOc2ccc(C(C)(C)C)cc2)sc2c1CCC2,9% (active)
12,Cc1n[nH]c(C)c1S(=O)(=O)N(CC(=O)Nc1ccc(C(F)(F)F)cc1)c1ccc(C(C)C)cc1,46% (active)
13,CCn1c(SC)nnc1C1CCCN1CC(=O)N1CCN(Cc2ccc3c(c2)OCO3)CC1 (stereo not drawn),79% (inactive)
14,CCc1ccc(NS(=O)(=O)c2ccc3[nH]cc(C(=O)NC4CCCC4)c(=O)c3c2)cc1,8% (active)
15,O=c1[nH]nc(SC(F)(F)C(F)(F)C(F)(F)F)c(=O)[nH]1,37% (active)
16,CCN1CCN(CCCNC(=O)c2cc3c(=O)n(C)c4ccccc4c3s2)CC1,79% (inactive)
17,CC(=O)Nc1ccc(NS(=O)(=O)c2c(C(=O)N3CCCCCC3)c(C)n(C)c2C)cc1,66% (inactive)
18,COc1ccc(C(=O)Oc2c(Sc3ccc(C)cc3)c(C)nn2C(C)(C)C)cc1OC,115% (inactive)
19,CCCCc1ccc(NC(=O)CSc2nnc3[nH]c(=O)cc(C)n23)cc1,95% (inactive)
20,Cc1cc(C)c(NC(=O)Nc2ccc3snnc3c2)c(C)c1,118% (inactive)
21,CCOc1ccc(NC(=O)N(Cc2cn(CC)c3ccccc23)C2CCCCCC2)cc1,-12% (active)
22,CCOC(=O)c1ccc(NC(=O)CC2C(=O)N(c3cccc(C)c3)C(=O)N2CCOC)cc1 (stereo not drawn),74% (inactive)
